Results published in patent US5652105, “Substrate for detection of mammalian 5-C-DNA methyltransferase” (Health Research, Inc.).

Biological target: DNA 5-C-methyltransferase (murine, Friend erythroleukemia cells) (Mus musculus, UniProt P13864 P13864:1-1620)
Experiment: same rate as unmethylated A
Conditions: protein: extract; tags: 0.3 M NaCl nuclear extract, 100,000 x g supernatant; single approx. 190 kDa species forming covalent complexes; homodimer, no analogous stem-loop; ssDNA; 5mC at 7

Chain of DNA 5-C-methyltransferase (murine, Friend erythroleukemia cells) (P13864 whole entry, one chain of several): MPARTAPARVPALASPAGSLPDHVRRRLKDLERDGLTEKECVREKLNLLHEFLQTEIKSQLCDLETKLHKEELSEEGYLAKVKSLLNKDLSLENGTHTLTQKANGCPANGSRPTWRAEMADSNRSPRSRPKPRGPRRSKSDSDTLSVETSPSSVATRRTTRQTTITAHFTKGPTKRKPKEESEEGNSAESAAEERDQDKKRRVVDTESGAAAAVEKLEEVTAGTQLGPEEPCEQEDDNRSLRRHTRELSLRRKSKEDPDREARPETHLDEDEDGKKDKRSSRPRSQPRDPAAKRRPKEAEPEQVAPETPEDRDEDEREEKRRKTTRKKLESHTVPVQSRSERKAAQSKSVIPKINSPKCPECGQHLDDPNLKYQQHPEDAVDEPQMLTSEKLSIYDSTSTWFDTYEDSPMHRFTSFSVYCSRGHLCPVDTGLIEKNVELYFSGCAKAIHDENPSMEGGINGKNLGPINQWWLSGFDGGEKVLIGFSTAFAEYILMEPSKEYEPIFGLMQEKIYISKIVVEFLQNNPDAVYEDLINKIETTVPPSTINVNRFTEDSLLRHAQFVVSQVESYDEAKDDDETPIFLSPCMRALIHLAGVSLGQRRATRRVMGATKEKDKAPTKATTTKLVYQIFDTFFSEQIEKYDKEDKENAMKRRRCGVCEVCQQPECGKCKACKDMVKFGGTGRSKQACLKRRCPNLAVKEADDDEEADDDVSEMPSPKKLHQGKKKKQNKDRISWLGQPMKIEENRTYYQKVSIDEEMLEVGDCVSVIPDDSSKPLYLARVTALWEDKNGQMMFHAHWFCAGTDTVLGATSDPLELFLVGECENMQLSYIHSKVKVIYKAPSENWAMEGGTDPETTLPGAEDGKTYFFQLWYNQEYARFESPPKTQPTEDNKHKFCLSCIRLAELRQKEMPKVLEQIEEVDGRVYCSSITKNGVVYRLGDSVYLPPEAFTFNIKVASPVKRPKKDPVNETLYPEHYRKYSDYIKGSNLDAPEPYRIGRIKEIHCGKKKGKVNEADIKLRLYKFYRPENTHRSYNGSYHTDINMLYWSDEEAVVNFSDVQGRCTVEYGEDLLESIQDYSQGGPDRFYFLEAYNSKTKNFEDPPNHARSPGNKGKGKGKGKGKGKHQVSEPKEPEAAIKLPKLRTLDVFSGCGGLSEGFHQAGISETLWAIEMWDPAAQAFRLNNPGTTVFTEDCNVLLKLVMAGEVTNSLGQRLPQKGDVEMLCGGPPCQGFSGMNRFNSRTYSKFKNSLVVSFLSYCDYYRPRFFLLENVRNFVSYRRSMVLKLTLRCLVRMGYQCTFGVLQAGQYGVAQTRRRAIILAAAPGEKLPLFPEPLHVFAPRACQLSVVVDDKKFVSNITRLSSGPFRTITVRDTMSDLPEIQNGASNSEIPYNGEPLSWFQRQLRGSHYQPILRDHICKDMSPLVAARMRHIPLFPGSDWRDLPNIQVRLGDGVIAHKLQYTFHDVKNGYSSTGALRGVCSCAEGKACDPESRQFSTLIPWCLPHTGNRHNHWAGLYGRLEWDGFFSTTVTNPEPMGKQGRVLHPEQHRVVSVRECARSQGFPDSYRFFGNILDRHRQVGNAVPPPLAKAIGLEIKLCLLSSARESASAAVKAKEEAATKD

Sequence: ATTGCGCTACTCGGATCCGGCCAT
- binding signal: 1 relative to A
